According to ChEMBL document CHEMBL4513216, “Probing the Open Global Health Chemical Diversity Library for Multistage-Active Starting Points for Next-Generation Antimalarials” (ACS Infect Dis, 2020):
The campaign covered roughly 69,000 compounds. About 8,600 (12%) showed an effect of 50% or more. The list comes from a sample in which strong results are over-represented; it also holds similar structures and randomly drawn compounds.

test system: Plasmodium berghei; experiment: Screen against P. berghei liver stage (PbLuc), transformed with Luciferase, at 10uM; type: functional, HepG2; details: tested at 10 uM

Structure (SMILES)	INHIBITION [%]
CCc1nc(C2CCCN(C(=O)C(C)(C)NS(C)(=O)=O)C2)no1 (centres undefined)	3.73
CC(C)c1n[nH]c(C2CN(C(=O)c3cc4c(s3)CCC4)CCO2)n1 (centres undefined)	52.3
Cc1nc(C)c(C(=O)N2CCCc3c(F)cccc32)o1	35.2
Cn1cc(C2CCCN2C(=O)Cc2coc(-c3ccccc3)n2)cn1 (centres undefined)	13.9
COCC1N(C(=O)N2CCOCC2)C2CCC1(O)CC2 (centres undefined)	33.6
O=C(CC1=CSC2=NCCCN12)N1CCCCCC1c1ccco1 (centres undefined)	-4.01
CCC(C)C(=O)NCCc1nc(C(F)(F)F)cs1 (centres undefined)	5.42
Cc1cccc(COCC2c3nnn(C)c3CCN2Cc2ccoc2)n1 (centres undefined)	-5.08
O=C(NCC(CO)Cc1cccc(OC(F)(F)F)c1)c1cnccn1 (centres undefined)	30.8
CC(C)c1nn(C)c(Cl)c1CNC1CCOc2ccccc21 (centres undefined)	53.3
CC(Nc1cccc(CN2CCOC2=O)c1)C(=O)Nc1cccc(F)c1 (centres undefined)	28.15
COc1cc(C(=O)N2CCCS2(=O)=O)cc(Cl)c1OC	21.1
Cn1nccc1C(=O)N1CCCN(CCCc2ccccc2)CC1	-16.8
COc1ccc(-n2cc3nc(N)[nH]cc-3c2=O)cc1	28.4
CN(C)c1ncc(-c2cncn2CCc2ccc3c(c2)OCCO3)cn1	-12.3
Cc1nc(CN2C[C@@H]3CN(C(=O)c4cnccn4)C[C@@H]3C2)cs1	-13.2
COc1cccc(COCC(=O)N2CCCN(CC(N)=O)CC2)c1	-101
c1coc(CN2CCCC3(COCCN(Cc4c[nH]nn4)C3)C2)c1 (centres undefined)	4.92
C=C(C)COCCNC(=O)Nc1cccc(Cn2nc(C)nc2C)c1	62.8
CC(C)N1CCO[C@H]2CN(C(=O)c3ccoc3)C[C@H]21	38.7
CC(C)n1ccnc1CNC(=O)c1cccc(CCC(C)(C)O)c1	54.5
CC(C)(C)CN(CCC#N)Cn1cc(Cl)cn1	40.7

Structure (SMILES)	INHIBITION [%]
COc1ccccc1CCNS(=O)(=O)N1CCOCC1	8.38
CC(C)C[C@H](N)C(=O)N1CCSc2ccccc2C1	81.6
Cc1c(C(=O)NC2CCCOC2)nnn1-c1ccccc1 (centres undefined)	17.1
CCCc1nc(NCCOC)c2c(n1)c(C)nn2CC	17
C1=C(CNC2CCc3ncnn3C2)COc2ccccc21 (centres undefined)	61.6
COc1cccc(-c2nc(C)c(C(=O)N[C@@H](CC(C)C)C(=O)O)s2)c1	-95.4
Cc1occc1C(=O)N1CCC2(CCCN(Cc3nccs3)C2)C1 (centres undefined)	-58.3
CCC(=O)Nc1cccc(OCC(=O)N(C)Cc2nccn2CC)c1	66.1
CC(NCC1CCS(=O)(=O)CC1)c1cccc(OC(F)F)c1 (centres undefined)	2.97
CCSCCn1cc(-c2ncc[nH]2)nn1	59.1
CCc1c(C)sc2ncnc(N3C[C@H](O)[C@@H](N4CCCC4)C3)c12	48.5
CCC1CC(=O)NCc2nc3sc(C)cn3c21 (centres undefined)	53.3
O=C(Nc1cccnc1N1CCSCC1)c1ccc2c(c1)CCO2	39.6
Fc1cnc(N2CC[C@@H](N3CCOCC3)[C@@H]2Cc2cccnc2)nc1	43.8
CC(CCNC(=O)NCCc1ccncc1)c1ccccc1 (centres undefined)	55.9
CCN(CC)C(=O)[C@@H]1C[C@H](N)CN1c1nnc(-c2ccccc2)s1	56.3
O=C1CC2(CCN(CCO)C2)CN1c1cccc(F)c1 (centres undefined)	-9.02
CCN1CC2(CCC1=O)CCN(C(=O)c1ccc(C)cc1O)CC2	18.6
Cc1cccc(CC(=O)NS(=O)(=O)c2ccc(F)c(F)c2)c1	23.5
Cc1nccc(-c2cccc(-c3ccn(CC4CCNC4)n3)c2)n1 (centres undefined)	47.2
COc1ccc(COCC(=O)N2CCC(c3nncn3C)CC2)cc1	39.2
CCNC(=O)C(C)NC(=O)Nc1ccccc1SC(F)(F)F (centres undefined)	65

Structure (SMILES)	INHIBITION [%]
COc1ccc(-c2cc(C3CCN(C(C)=O)CC3)ccn2)cc1	-24.1
CCOc1ccc(C(=O)CC(SC2CCCCC2)C(=O)O)cc1 (centres undefined)	16.1
Cc1ccc(CN2Cc3nnn(C)c3C(COCCN(C)C)C2)s1 (centres undefined)	10
CC(=O)N1CCO[C@@H]2CN(C(=O)c3cc(C)oc3C)CC[C@@H]2C1	26.2
CS(=O)(=O)NCC1CCCN(C(=O)c2ccco2)C1 (centres undefined)	-14.6
CC(C)OCc1ncn2c1CN(Cc1cnn(C)c1)CCC2	-7.24
CNC(=O)c1cccnc1N1CCC(OCc2ccccc2)CC1	6.11
Cc1nn(C)c2ncc(S(=O)(=O)N3CCCC(C(N)=O)C3)cc12 (centres undefined)	36.5
Cc1nccn1-c1cncc(C2CCCN2Cc2cccnc2)n1 (centres undefined)	-22.6
CCn1cc(CN2CCCN(C(=O)c3ccoc3C)CC2)cn1	-19.9
COCCn1ccc(NC(=O)Nc2cccnc2)n1	25.3
Oc1ccccc1-c1n[nH]c(C2CCCO2)n1 (centres undefined)	-3.11
CC(Cn1cccn1)NC(=O)N(C)Cc1ccc(C(N)=O)cc1 (centres undefined)	14.3
NC(=O)CN(C(=O)C1Cc2cc(Cl)ccc2O1)C1CCCC1 (centres undefined)	6.83
CCC(Nc1ccc(CCN2CCOCC2)cc1)C(N)=O (centres undefined)	-28.8
CC(=O)N1CCc2c(nc(N(C)C)nc2N(C)CCO)C1	31.6
Cc1ccc(CN2C[C@@H](OCc3csc(C)n3)[C@H]3COC[C@H]32)s1	-14.4
O=C(NCc1cnc2n1CCN(Cc1cccs1)C2)c1ccno1	12.2
CCOCCCn1c(NC(=O)c2cnc(C)cn2)nc2ccccc21	-96.9
Cc1ccc(-c2nnc([C@H]3CCN(C4CCC4)C3)o2)cc1	4.07
Cc1ccccc1SC1CCN(C(=O)C2[C@H]3CNC[C@@H]23)CC1 (some centres undefined)	90.7
CCS(=O)(=O)CC(=O)Nc1ccccc1N1CCc2ccccc21	63.3

Structure (SMILES)	INHIBITION [%]
Cc1c(Cl)c(C(=O)NCc2ccc(F)cc2)nn1C	-6.18
COc1ccccc1OCCCN1CCNC1=O	12.9
COc1cccc(CN2CCN(c3cccc(C(C)C)n3)CC2)c1F	-26.1
CC1(C)CN(C(=O)c2cc(F)cc3[nH]cnc23)CCS1	10.2
CC(C)(C)c1ncc(C(=O)NCCNC(=O)c2ccc(O)cc2)s1	29.2
COCc1nc(N2CC[C@H](N(C)C)C2)c2cnn(C)c2n1	-15.8
Cc1c(NCc2cccc(C#N)c2)cccc1S(=O)(=O)NC1CC1	67.5
CC(C)NC(=O)c1ccc2nnc(C3CN(C)CCN3C)n2c1 (centres undefined)	-37.9
CCOc1ccc(Cl)c(C(=O)N2CCCC(N3CCCC3)C2)n1 (centres undefined)	23.3
COc1ncccc1CN1CCn2c(Cn3cncn3)cnc2C1	7.96
COc1ccc(C(N)=O)cc1NCc1ncc(C(C)(C)C)o1	15.7
CN(Cc1cc2n(n1)CCNC2)Cc1noc(C2CCC2)n1	51
CCn1c(C)nnc1SCCNc1cc(COC)ncn1	8.51
CC(CC(=O)NCCCn1cccn1)c1cccnc1 (centres undefined)	15.7
c1cncc(CNc2ccc3nc(C4CCNCC4)nn3c2)c1	29.4
O=C(NCCN1CCCCC1CO)c1cc(-c2ccccc2)on1 (centres undefined)	-7.81
CN(Cc1ccc([S+](C)[O-])cc1)c1ccc(Br)cn1 (centres undefined)	43.7
COc1ccc(CN2CCCC2)cc1Oc1cccc(C#N)n1	57.5
COCC(=O)N1CCCC1c1cc(N2CCN(C(C)=O)CC2)cc(C)n1 (centres undefined)	18.9
Cc1ccc(CN2CC3(CCNCC3)CCC2=O)c(F)c1F	71.1
CC(c1nc(C(C)(C)C)no1)N1CCN(c2ccc(C#N)cn2)CC1 (centres undefined)	23.9
Cc1cc(NC(=O)NCC2(O)CCCC2)ccn1	32.3

Structure (SMILES)	INHIBITION [%]
Cc1nn(C)c2c(N3CCN(C(=O)C(C)C)CC3)ncnc12	10.1
COCC1CN(CC2CC2)Cc2nccn2C1 (centres undefined)	35.7
c1cncc(-c2ccc3c(c2)CCC32CCN(Cc3ccco3)CC2)c1	26.5
CC(C)N1CCO[C@H]2CN(C(=O)c3ccsc3)C[C@H]21	-5.05
c1cnc(NC2COC3(CCN(Cc4nccs4)CC3)C2)cn1 (centres undefined)	42.7
CCS(=O)(=O)N1CCC2(CC(=O)N(c3ccccc3C)C2)C1 (centres undefined)	-25.8
Cc1ccc(CNc2ccc(N3CCC(CO)CC3)cn2)o1	14.1
CN(Cc1cccc(F)c1)C(=O)CN1CCCC(Cn2cncn2)C1 (centres undefined)	75.2
Cc1ccc(N2CCCC3(COCCN(c4cnccn4)C3)C2)nn1 (centres undefined)	-22.1
Cn1ccc(C(=O)N2CCCCC23CC(=O)N(Cc2ccccc2)C3)n1 (centres undefined)	-52.9
O=C(Cc1ccsc1)N1CCCC2(COCCN(CC3CC3)C2)C1 (centres undefined)	-14.3
CC(C)c1nn(C)c(Cl)c1CNCc1ccc(N(C)C)nc1	18.85
O=C(c1ccoc1)N1CCC2(CC1)C(=O)Nc1ccccc12	25.4
c1c[nH]c2nc(C3CCNC3)nc-2c1 (centres undefined)	19.3
Cc1nn(C)c(C)c1C1CCCN1Cc1nc(C2CC2)no1 (centres undefined)	21.2
N#Cc1ccc(OCCCN2CCOC(Cn3cncn3)C2)cc1 (centres undefined)	36.1
CNc1ncccc1CN1CCN2CCN(C)CC2C1 (centres undefined)	53.8
COCC1CN(Cc2ccc3c(c2)OCO3)Cc2ncn(C)c21 (centres undefined)	38.2
Cc1ccc(NC(=O)[C@H]2C[C@H](C(=O)O)CN(CC3CC3)C2)cn1	39.4
CC(C)CS(=O)(=O)N1C[C@@H]2C[C@H](C(=O)N3CCN(C)CC3)[C@H](C1)O2	-1.28
O=C(NCCCC(=O)N1Cc2ccccc2C1)NCc1cccnc1	66.3
